SMILES strings stand for the structures. “And” between values parts separate entries of the source, which are not always exact repeats. Equal entries are not always repeated. Records with an inconclusive call do not appear. Values without a mark were called inactive. The source made the active and inactive calls. Calls come from the whole dose curve; as a rule, active = well fitted curve in the direction sought with a large enough effect; inconclusive = small, poorly fitted or top-dose-only effect, or another doubt; inactive = no such curve, though single readings can be large; an effect the other way counts as inactive or inconclusive.

In assay [1] the target is Cellular tumor antigen p53 (Homo sapiens) (UniProt P04637). Put plainly: Primary qHTS for small molecule compounds that upregulate eGFP-tagged delta133p53alpha (in N-terminal) cells. (AID 2060322).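 For activation: 0% = DMSO vehicle and 100% = reference activator.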 Note: nearly all actives have a fitted effect of over 75% in size. Particulars: NCI-H358 eGFP-delta133p53alpha fluorescence, 24 h; activation: active compounds read high. In outline: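 NCI-H358 cells pre-induced 24 h with 10 ng/ml doxycycline to express N-terminal eGFP-delta133p53alpha, then dosed 24 h at 37C without doxycycline; fixed, Hoechst-stained, GFP intensity by laser scanning cytometry, normalized to DMSO (0%) and 57.5 uM 5-azacytidine (100%).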
In general terms: Quantitative high-throughput screening tests each substance at several concentrations.

Assay [2] is described as follows: BET inhibitor-based combinations targeting novel dependencies in MECOM-rearranged (r) AML: SET-2 cell line (AID 2202231).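 For viability: plate controls were DMSO treated cells for no effect and wells without cells for full effect.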 Note: nearly all actives have a fitted effect of over 35% in size. To be noted: SET-2 AML cells viability, CellTiter-Glo luminescence, 48 h; viability: active compounds read low, concentration not given here. Put shortly: (§1)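 Cells were plated at 500 per well and exposed to an 11-point dose series of each drug for 48 hr. Viability was measured by CellTiter-Glo luminescence, normalized to DMSO and empty-well controls, and summarized as AUC and per-cell-line Z-AUC.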
(ATP-based viability assays read luminescence as a measure of living cells.)

Assay [3] in a line: BET inhibitor-based combinations targeting novel dependencies in MECOM-rearranged (r) AML: OCI-AML3 cell line (AID 2202232). Note: nearly all actives have a fitted effect of over 35% in size. Particulars: CellTiter-Glo luminescence, 48 h; Potency: OCI-AML3 viability; series mostly up to 46 µM. Put shortly:
as §1

A short description of assay [4]: BET inhibitor-based combinations targeting novel dependencies in MECOM-rearranged (r) AML: MV-4-11 cell line (AID 2202233). Note: nearly all actives have a fitted effect of over 45% in size. To be noted: MV-4-11 AML viability, CellTiter-Glo luminescence, 48 h; series mostly up to 46 µM. Put shortly: (§2)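 Activity is given as area under the curve and as Z-AUC, mean-centred within each cell line. It comes from 11-point dose curves normalized to DMSO and empty wells. CellTiter-Glo luminescence was read after 48 hr drug exposure of 500 cells/well.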

Assay [5] can be described thus: BET inhibitor-based combinations targeting novel dependencies in MECOM-rearranged (r) AML: HNT-34 cell line (AID 2202234). Note: nearly all actives have a fitted effect of over 35% in size. Particulars: HNT-34 AML viability, CellTiter-Glo luminescence, 48 h; series mostly up to 46 µM. Put shortly:
as §2

Assay [6] is described as follows: BET inhibitor-based combinations targeting novel dependencies in MECOM-rearranged (r) AML: UCSD-AML1 cell line (AID 2202235). Note: nearly all actives have a fitted effect of over 40% in size. Particulars: UCSD-AML1 AML cells viability, CellTiter-Glo, 48 h; series mostly up to 46 µM. In outline:
as §2

Assay [7] can be described thus: BET inhibitor-based combinations targeting novel dependencies in MECOM-rearranged (r) AML: AML-191 cell line (AID 2202236; note: nearly all actives have a fitted effect of over 35% in size). Particulars: AML-191 viability, CellTiter-Glo luminescence, 48 h; series mostly up to 46 µM. In outline: as §1
A short description of assay [8]: BET inhibitor-based combinations targeting novel dependencies in MECOM-rearranged (r) AML: AML-194 cell line (AID 2202237; note: nearly all actives have a fitted effect of over 40% in size). Particulars: AML-194 (MECOM-r AML) viability, CellTiter-Glo, 48 h; series mostly up to 46 µM. In outline:
as §1
Potency is the fitted concentration of half-maximal effect.

Cellular tumor antigen p53 (Homo sapiens), sequence (P04637 whole entry, looked up): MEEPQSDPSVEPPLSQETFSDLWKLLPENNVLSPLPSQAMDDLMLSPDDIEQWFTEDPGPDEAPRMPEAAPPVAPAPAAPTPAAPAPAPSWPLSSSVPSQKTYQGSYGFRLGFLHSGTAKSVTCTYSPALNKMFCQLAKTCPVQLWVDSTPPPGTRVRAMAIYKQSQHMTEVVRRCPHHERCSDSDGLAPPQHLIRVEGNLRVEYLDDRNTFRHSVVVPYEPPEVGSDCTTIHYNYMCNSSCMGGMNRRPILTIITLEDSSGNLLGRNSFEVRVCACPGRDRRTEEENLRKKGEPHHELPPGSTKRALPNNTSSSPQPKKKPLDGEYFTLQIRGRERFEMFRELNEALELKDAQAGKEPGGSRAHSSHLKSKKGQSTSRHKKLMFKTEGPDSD

A word on the viability: it is a read-out of living cells in per cent, often relative to untreated cells. `NC[C@H]1O[C@H](O[C@@H]2[C@@H](O)[C@@H](O[C@H]3O[C@H](CO)[C@@H](O)[C@H](N)[C@@H]3O)[C@H](N)C[C@@H]2N)[C@H](O)[C@@H](O)[C@H]1O`: the activation in assay [1] was 5.09%. Besides, the viability in assay [2] is 111%. Further, the Potency entry in assay [3], in assay [4], in assay [5], in assay [6], in assay [7] and in assay [8] was “inactive” in each case.

In the case of `C#C[C@]1(O)CC[C@H]2[C@@H]3CCc4cc(OC)ccc4[C@H]3CC[C@@]21C`, the activation in assay [1] is -5.08%. Also, the viability in assay [2] is 117%. Moreover, the Potency entry in assay [3], in assay [4], in assay [5] and in assay [6] was “inactive” each time.

For `C=C(C)[C@@H]1CC[C@]2(C(=O)O)CC[C@]3(C)[C@H](CC[C@@H]4[C@@]5(C)CC[C@H](O)C(C)(C)[C@@H]5CC[C@]43C)[C@@H]12`, in assay [1], the activation was 7.46%. The viability in assay [2] is 115%. In addition, the Potency result in assay [3], in assay [4], in assay [5], in assay [6], in assay [7] and in assay [8] was “inactive” in each case.

As to `CCCc1nc2c(C)cc(-c3nc4ccccc4n3C)cc2n1Cc1ccc(-c2ccccc2C(=O)O)cc1`, the activation in assay [1] is -6.69% and 11.8%. Moreover, the viability in assay [2] was 120%. The Potency result in assay [3], in assay [4], in assay [5], in assay [6], in assay [7] and in assay [8] was “inactive” throughout.

On to `N[C@@]1(C(=O)O)CS(=O)(=O)[C@H]2[C@H](C(=O)O)[C@H]21`, for which the activation in assay [1] was -21.5%. In assay [2], the viability was 114%. Also, the Potency result in assay [3], in assay [4], in assay [5], in assay [6], in assay [7] and in assay [8] was “inactive” in each case.

`N=c1ccn2c(n1)O[C@H]1[C@@H](O)[C@@H](CO)O[C@H]12`: the activation in assay [1] was 18.1%. Further, the Potency is 1.05 µM (active) in assay [2]; 5.25 µM (active) in assay [3]; 1.32 µM (active) in assay [4]; 0.235 µM (active) in assay [5]; 0.0833 µM (active) in assay [6]; 0.235 µM (active) in assay [7]. Moreover, the Potency in assay [8] was 0.118 µM (active).

As to `CCC(C)SSc1ncc[nH]1` (stereo unspecified), the activation in assay [1] is -4.29%. The Potency in assay [2] is 11.8 µM (active); in assay [3], 8.33 µM (active); in assay [4] it was 2.63 µM (active); in assay [5], 9.34 µM (active); in assay [6] it was 7.42 µM (active); in assay [7], 5.25 µM (active). The Potency in assay [8] is 7.42 µM (active).

Turning to `CNC(=O)c1cc(Oc2ccc(NC(=O)Nc3cc(C(C)(C)C)nn3-c3ccc4ncccc4c3)c(F)c2)ccn1`, the Potency in assay [1] is 5.36 µM (active); in assay [2] it was 18.6 µM (active); in assay [3], 23.5 µM (active); in assay [4], 0.0468 µM (active); in assay [5] it was 0.148 µM (active); in assay [6] it was 16.6 µM (active). For the same molecule, the Potency in assay [7] and in assay [8] was 20.9 µM (active) in each case.

Turning to `Cc1cc2nc3c(=O)[nH]c(=O)nc-3n(CC(O)C(O)C(O)CO)c2cc1C` (stereo unspecified), the activation in assay [1] was -37.4%. Also, the viability in assay [2] is 106%. Further, the Potency entry in assay [3], in assay [4], in assay [5], in assay [6], in assay [7] and in assay [8] was “inactive” throughout.

For the molecule `CO[C@@H]1[C@@H](OC(N)=O)[C@@H](O)[C@H](Oc2ccc3c(O)c(NC(=O)c4ccc(O)c(CC=C(C)C)c4)c(=O)oc3c2C)OC1(C)C`, the activation in assay [1] is -10.7% and -17.4%. Moreover, the viability in assay [2] was 122%. Besides, the Potency entry in assay [3], in assay [4], in assay [5], in assay [6], in assay [7] and in assay [8] was “inactive” each time.

As to `COc1ccc([C@@H]2CNC(=O)C2)cc1OC1CCCC1`, the activation in assay [1] is 7.46%. The viability in assay [2] is 118%. Also, the Potency result in assay [3], in assay [4], in assay [5], in assay [6], in assay [7] and in assay [8] was “inactive” in each case.

As to `CCCCC(CC)COC(=O)C(C#N)=C(c1ccccc1)c1ccccc1` (stereo unspecified), the activation in assay [1] is -10.7% and -6.01%. Moreover, the viability in assay [2] is 108%. Besides, the Potency result in assay [3], in assay [4], in assay [5], in assay [6], in assay [7] and in assay [8] was “inactive” each time.

As to `CC(C)=CC[C@@H](O)C1=CC(=O)c2c(O)ccc(O)c2C1=O`, the activation in assay [1] is 3.62%. Also, the Potency is 10.5 µM (active) in assay [2]; 14.8 µM (active) in assay [3]; 8.33 µM (active) in assay [4]; 9.34 µM (active) in assay [5]; 10.5 µM (active) in assay [6]; 10.5 µM (active) in assay [7]. The Potency in assay [8] is 10.5 µM (active).

As to `CCOCC(O)COc1ccc(NC(=O)CC[S+](C)C)cc1` (stereo unspecified), the activation in assay [1] was -1.78%. For the same molecule, the viability in assay [2] was 62.2%. The Potency entry in assay [3], in assay [4], in assay [5], in assay [6], in assay [7] and in assay [8] was “inactive” throughout.

Consider `O=C(O)c1cc(=O)[nH]c(=O)[nH]1`, for which the activation in assay [1] was 15.1% and 14.7%. The viability in assay [2] was 111%. Moreover, the Potency result in assay [3], in assay [4], in assay [5], in assay [6], in assay [7] and in assay [8] was “inactive” in each case.

Take `CC(C)[C@H](N)C(=O)OCCOCn1cnc2c(=O)[nH]c(N)nc21`: the activation in assay [1] is -14.1% and 18.6%. Also, the viability in assay [2] was 92.3%. Moreover, the Potency entry in assay [3], in assay [4], in assay [5], in assay [6], in assay [7] and in assay [8] was “inactive” throughout.
